# Laboratory results reported in PubChem BioAssay AID1159580 (chemical genetic matrix, 2015).
# “And” between values parts separate entries of the source, which are not always exact repeats. Equal values may be shown once. Screen size: about 5,500 compounds; about 2,000 (36%) were called active. Not shown: some 18% with an inconclusive outcome. Rule as the data show it: active = normalized growth mostly below about 0.91 (no sharp cut-off); inconclusive = no clear call, values can overlap the other calls; inactive = mostly above about 0.92. Some of the results follow.
# Assay: chemical genetic growth profiling, strain panel (AID 1159580);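 also: tested at 20 µM; growth read once vehicle control cultures reached saturation at 30 °C; 1 = growth at the plate median or of vehicle wells; lower values mean less growth of the strain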
# Conditions: growth OD
compound,measurement,setting,value
Cc1cc(O)c2c(c1)Cc1cccc(O)c1C2=O,normalized growth,"S. cerevisiae deletion strains, locus YAL013W, strain DEP1, stronger effect = lower value",0.978 (inactive)
same,normalized growth,"S. cerevisiae deletion strains, locus YBR021W, strain FUR4, stronger effect = lower value",1.09 (inactive)
same,normalized growth,"S. cerevisiae deletion strains, locus YBR229C, strain ROT2, stronger effect = lower value",1.02 (inactive)
same,normalized growth,"S. cerevisiae deletion strains, locus YCL029C, strain bik1, stronger effect = lower value",1.01 (inactive)
same,normalized growth,"S. cerevisiae deletion strains, locus YDL035C, strain GPR1, stronger effect = lower value",0.978 (inactive)
same,normalized growth,"S. cerevisiae deletion strains, locus YDL074C, strain BRE1, stronger effect = lower value",0.832 (inactive)
same,normalized growth,"S. cerevisiae deletion strains, locus YDL101C, strain DUN1, stronger effect = lower value",0.951 (inactive)
same,normalized growth,"S. cerevisiae deletion strains, locus YDL134C, strain PPH21, stronger effect = lower value",0.992 (inactive)
same,normalized growth,"S. cerevisiae deletion strains, locus YDL185W, strain tfp1, stronger effect = lower value",1 (inactive)
same,normalized growth,"S. cerevisiae deletion strains, locus YDL192W, strain arf1, stronger effect = lower value",1.02 (inactive)
same,normalized growth,"S. cerevisiae deletion strains, locus YDR101C, strain arx1, stronger effect = lower value",1.01 (inactive)
same,normalized growth,"S. cerevisiae deletion strains, locus YDR150W, strain NUM1, stronger effect = lower value",1.02 (inactive)
same,normalized growth,"S. cerevisiae deletion strains, locus YDR162C, strain NBP2, stronger effect = lower value",0.905 (inactive)
same,normalized growth,"S. cerevisiae deletion strains, locus YDR318W, strain mcm21, stronger effect = lower value",0.982 (inactive)
same,normalized growth,"S. cerevisiae deletion strains, locus YDR388W, stronger effect = lower value",0.998 (inactive)
same,normalized growth,"S. cerevisiae deletion strains, locus YDR502C, strain sam2, stronger effect = lower value",1 (inactive)
same,normalized growth,"S. cerevisiae deletion strains, locus YEL061C, strain CIN8, stronger effect = lower value",0.848 (active)
same,normalized growth,"S. cerevisiae deletion strains, locus YER110C, stronger effect = lower value",1.01 (inactive)
same,normalized growth,"S. cerevisiae deletion strains, locus YER155C, strain BEM2, stronger effect = lower value",1.02 (inactive)
same,normalized growth,"S. cerevisiae deletion strains, locus YER167W, strain BCK2, stronger effect = lower value",0.941 (inactive)
same,normalized growth,"S. cerevisiae deletion strains, locus YGL078C, strain dbp3, stronger effect = lower value",1.02 (inactive)
same,normalized growth,"S. cerevisiae deletion strains, locus YGL086W, strain mad1, stronger effect = lower value",0.979 (inactive)
same,normalized growth,"S. cerevisiae deletion strains, locus YGL248W, strain PDE1, stronger effect = lower value",0.958 (inactive)
same,normalized growth,"S. cerevisiae deletion strains, locus YGR078C, strain PAC10, stronger effect = lower value",0.979 (inactive)
same,normalized growth,"S. cerevisiae deletion strains, locus YGR135W, strain pre9, stronger effect = lower value",1.02 (inactive)
same,normalized growth,"S. cerevisiae deletion strains, locus YGR229C, strain SMI1, stronger effect = lower value",0.677 (active)
same,normalized growth,"S. cerevisiae deletion strains, locus YGR252W, strain gcn5, stronger effect = lower value",0.914 (inactive)
same,normalized growth,"S. cerevisiae deletion strains, locus YHR030C, strain SLT2, stronger effect = lower value",0.96 (inactive) and 1.05 (inactive)
same,normalized growth,"S. cerevisiae deletion strains, locus YHR079C, strain IRE1 (second series), stronger effect = lower value",1.02 (inactive)
same,normalized growth,"S. cerevisiae deletion strains, locus YHR079C, strain IRE1, stronger effect = lower value",1.04 (inactive)
same,normalized growth,"S. cerevisiae deletion strains, locus YHR094C, strain hxt1, stronger effect = lower value",1.01 (inactive)
same,normalized growth,"S. cerevisiae deletion strains, locus YHR129C, strain ARP1, stronger effect = lower value",0.926 (inactive)
same,normalized growth,"S. cerevisiae deletion strains, locus YHR200W, strain rpn10, stronger effect = lower value",1.05 (inactive)
same,normalized growth,"S. cerevisiae deletion strains, locus YIL066C, strain RNR3, stronger effect = lower value",0.717 (active)
same,normalized growth,"S. cerevisiae deletion strains, locus YIL073C, strain SPO22, stronger effect = lower value",0.898 (inactive)
same,normalized growth,"S. cerevisiae deletion strains, locus YIL125W, strain kgd1, stronger effect = lower value",0.998 (inactive)
same,normalized growth,"S. cerevisiae deletion strains, locus YIR030C, strain dcg1, stronger effect = lower value",1.1 [resistant] (active)
same,normalized growth,"S. cerevisiae deletion strains, locus YJL095W, strain BCK1, stronger effect = lower value",0.573 (active) and 1.05 (inactive)
same,normalized growth,"S. cerevisiae deletion strains, locus YJL134W, strain LCB3, stronger effect = lower value",1.01 (inactive)
same,normalized growth,"S. cerevisiae deletion strains, locus YJL168C, strain set2, stronger effect = lower value",1 (inactive)
same,normalized growth,"S. cerevisiae deletion strains, locus YJL187C, strain SWE1 (second series), stronger effect = lower value",0.742 (active)
same,normalized growth,"S. cerevisiae deletion strains, locus YJR043C, strain POL32, stronger effect = lower value",1.01 (inactive)
same,normalized growth,"S. cerevisiae deletion strains, locus YJR066W, strain TOR1, stronger effect = lower value",0.938 (inactive)
same,normalized growth,"S. cerevisiae deletion strains, locus YJR075W, strain HOC1, stronger effect = lower value",0.971 (inactive)
same,normalized growth,"S. cerevisiae deletion strains, locus YKL009W, strain mrt4, stronger effect = lower value",1.05 (inactive)
same,normalized growth,"S. cerevisiae deletion strains, locus YKL068W, stronger effect = lower value",1.02 (inactive)
same,normalized growth,"S. cerevisiae deletion strains, locus YKL085W, strain MDH1 (second series), stronger effect = lower value",1.03 (inactive)
same,normalized growth,"S. cerevisiae deletion strains, locus YKL085W, strain MDH1, stronger effect = lower value",1.03 (inactive)
same,normalized growth,"S. cerevisiae deletion strains, locus YKL190W, strain CNB1, stronger effect = lower value",0.995 (inactive)
same,normalized growth,"S. cerevisiae deletion strains, locus YKR001C, strain vps1, stronger effect = lower value",0.865 (active)
same,normalized growth,"S. cerevisiae deletion strains, locus YLR039C, strain RIC1, stronger effect = lower value",0.261 (active)
same,normalized growth,"S. cerevisiae deletion strains, locus YLR058C, strain SHM2, stronger effect = lower value",0.922 (inactive)
same,normalized growth,"S. cerevisiae deletion strains, locus YLR102C, strain apc9, stronger effect = lower value",1.05 (inactive)
same,normalized growth,"S. cerevisiae deletion strains, locus YLR113W, strain HOG1, stronger effect = lower value",1.05 (inactive)
same,normalized growth,"S. cerevisiae deletion strains, locus YLR262C, strain YPT6, stronger effect = lower value",0.517 (active)
same,normalized growth,"S. cerevisiae deletion strains, locus YLR268W, strain sec22, stronger effect = lower value",0.93 (inactive)
same,normalized growth,"S. cerevisiae deletion strains, locus YLR330W, strain CHS5, stronger effect = lower value",0.957 (inactive)
same,normalized growth,"S. cerevisiae deletion strains, locus YLR342W, strain FKS1 (second series), stronger effect = lower value",0.918 (inactive)
same,normalized growth,"S. cerevisiae deletion strains, locus YLR371W, strain rom2, stronger effect = lower value",1.02 (inactive)
same,normalized growth,"S. cerevisiae deletion strains, locus YLR418C, strain cdc73, stronger effect = lower value",0.902 (inactive)
same,normalized growth,"S. cerevisiae deletion strains, locus YML016C, strain PPZ1, stronger effect = lower value",0.999 (inactive)
same,normalized growth,"S. cerevisiae deletion strains, locus YML032C, strain rad52, stronger effect = lower value",0.906 (inactive)
same,normalized growth,"S. cerevisiae deletion strains, locus YML124C, strain tub3, stronger effect = lower value",1.03 (inactive)
same,normalized growth,"S. cerevisiae deletion strains, locus YMR078C, strain ctf18, stronger effect = lower value",0.974 (inactive)
same,normalized growth,"S. cerevisiae deletion strains, locus YMR223W, strain ubp8, stronger effect = lower value",1.06 (inactive)
same,normalized growth,"S. cerevisiae deletion strains, locus YMR307W, strain GAS1, stronger effect = lower value",0.874 (inactive)
same,normalized growth,"S. cerevisiae deletion strains, locus YNL067W, strain RPL9B, stronger effect = lower value",0.932 (inactive)
same,normalized growth,"S. cerevisiae deletion strains, locus YNL183C, strain NPR1, stronger effect = lower value",0.967 (inactive)
same,normalized growth,"S. cerevisiae deletion strains, locus YNL233W, strain BNI4, stronger effect = lower value",0.946 (inactive)
same,normalized growth,"S. cerevisiae deletion strains, locus YNL250W, strain rad50, stronger effect = lower value",0.962 (inactive)
same,normalized growth,"S. cerevisiae deletion strains, locus YNL271C, strain bni1, stronger effect = lower value",1.01 (inactive)
same,normalized growth,"S. cerevisiae deletion strains, locus YNL298W, strain CLA4, stronger effect = lower value",0.999 (inactive)
same,normalized growth,"S. cerevisiae deletion strains, locus YNL307C, strain MCK1, stronger effect = lower value",1 (inactive)
same,normalized growth,"S. cerevisiae deletion strains, locus YNL322C, strain KRE1, stronger effect = lower value",0.987 (inactive)
same,normalized growth,"S. cerevisiae deletion strains, locus YNR052C, strain pop2, stronger effect = lower value",0.949 (inactive)
same,normalized growth,"S. cerevisiae deletion strains, locus YOL006C, strain TOP1, stronger effect = lower value",0.261 (active)
same,normalized growth,"S. cerevisiae deletion strains, locus YOL012C, strain htz1",0.675 (inactive)
same,normalized growth,"S. cerevisiae deletion strains, locus YOL147C, strain pex11, stronger effect = lower value",1.05 (inactive)
same,normalized growth,"S. cerevisiae deletion strains, locus YOR061W, strain CKA2, stronger effect = lower value",0.995 (inactive)
same,normalized growth,"S. cerevisiae deletion strains, locus YOR069W, strain VPS5, stronger effect = lower value",0.951 (inactive)
same,normalized growth,"S. cerevisiae deletion strains, locus YOR136W, strain idh2, stronger effect = lower value",1 (inactive)
same,normalized growth,"S. cerevisiae deletion strains, locus YOR144C, strain elg1, stronger effect = lower value",1.06 (inactive)
same,normalized growth,"S. cerevisiae deletion strains, locus YOR184W, strain ser1, stronger effect = lower value",0.984 (inactive)
same,normalized growth,"S. cerevisiae deletion strains, locus YOR231W, strain MKK1, stronger effect = lower value",1.07 (inactive)
same,normalized growth,"S. cerevisiae deletion strains, locus YOR316C, strain cot1, stronger effect = lower value",1.06 (inactive)
same,normalized growth,"S. cerevisiae deletion strains, locus YPL055C, strain LGE1, stronger effect = lower value",0.753 (active)
same,normalized growth,"S. cerevisiae deletion strains, locus YPL241C, strain CIN2, stronger effect = lower value",0.982 (inactive)
same,normalized growth,"S. cerevisiae deletion strains, locus YPL256C, strain CLN2, stronger effect = lower value",1.09 (inactive)
same,normalized growth,"S. cerevisiae deletion strains, locus YPR119W, strain clb2, stronger effect = lower value",1.05 (inactive)
same,normalized growth,"S. cerevisiae deletion strains, locus YPR141C, strain kar3, stronger effect = lower value",1.02 (inactive)
same,normalized growth,"S. cerevisiae deletion strains, locus YPR163C, strain tif3, stronger effect = lower value",0.982 (inactive)
same,normalized growth,"S. cerevisiae deletion strains, locus YPR167C, strain met16, stronger effect = lower value",1.06 (inactive)
same,normalized growth,"S. cerevisiae deletion strains, strain wtn01, stronger effect = lower value",0.997 (inactive)
same,normalized growth,"S. cerevisiae strains, strain wild type, stronger effect = lower value",0.881 (active)
